From PubChem BioAssay
Calls of active or inactive are those of the source.

Columns and labels:
[1] = tested on: Human papillomavirus type 1a protein E7 (residues 44-93); assay: HPV1a E7 fragment binders on microarrays, primary screen, biochemical, small-molecule microarray, residues 44-93, 635 nm fluorescence (AID 1108); settings: small-molecule microarray binding, fluorescence 635 nm; higher = more signal;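 further: E7 fragment applied at 1 µg/mL in TBST for 1 h at 4 C; score combines spot fluorescence with its signal to noise ratio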
[2] = modulators of HCV replicon luciferase signal, primary screen, HCV replication inhibitor project, Huh7 cells, luciferase reporter (AID 1109); settings: 48 h, higher = more signal;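 further: huh7 hepatoma cells harbouring a luciferase neomycin HCV replicon reporter; luciferase luminescence as measure of HCV replicon replication; test concentration not given here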
[3] = target: Left-right determination factor 2 (Homo sapiens) (UniProt O00292); assay: LEFTY2 binders on small-molecule microarrays, primary screen, biochemical, small-molecule microarray, 635 nm fluorescence scan (AID 1110); settings: LEFTY2 binding, higher = more signal
Chain of Left-right determination factor 2 (Homo sapiens) (O00292 whole entry, looked up): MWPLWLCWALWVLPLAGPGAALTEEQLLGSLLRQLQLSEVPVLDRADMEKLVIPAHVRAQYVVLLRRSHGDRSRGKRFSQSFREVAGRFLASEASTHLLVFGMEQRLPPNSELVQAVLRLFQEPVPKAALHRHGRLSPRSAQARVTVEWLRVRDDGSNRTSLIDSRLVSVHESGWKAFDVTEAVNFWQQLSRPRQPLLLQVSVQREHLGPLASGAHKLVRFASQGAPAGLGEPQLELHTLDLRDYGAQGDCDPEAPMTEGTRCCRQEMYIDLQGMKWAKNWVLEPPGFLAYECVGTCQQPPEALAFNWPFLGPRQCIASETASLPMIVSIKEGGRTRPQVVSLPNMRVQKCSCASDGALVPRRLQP

[4] = target: Calmodulin-1 (Homo sapiens) (UniProt P0DP23); assay: CALM1 binders on microarrays, EGTA buffer, profiling panel, biochemical, small-molecule microarray, Cy5-labelled CALM1 (AID 1111); settings: Cy5-CALM1 binding fluorescence, higher = more signal;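 further: labelled calmodulin applied in Tris saline Tween buffer holding calcium plus EGTA and DTT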
[5] = target: Calmodulin-1 (Homo sapiens) (UniProt P0DP23); assay: calcium-bound CALM1 binders on microarrays, profiling panel, artefact control for SMM control-protein annotation, biochemical, small-molecule microarray, Cy5-labelled CALM1, plus calcium (AID 1112); settings: Cy5-CALM1 binding fluorescence, higher = more signal;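 further: score merges spot fluorescence with signal to noise from triplicate slides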
[6] = small-molecule microarray binders of probe aWnt5a, primary screen, biochemical, biotinylated probe, 635/667 nm fluorescence (AID 1113); settings: higher = more signal;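 further: score merges 667 nm fluorescence intensity with signal-to-noise per printed feature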
[7] = small-molecule microarray binders of probe aShh, primary screen, biochemical, biotinylated probe, 635/667 nm fluorescence (AID 1114); settings: higher = more signal;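 further: probe is biotin-labelled aShh protein from a stem cell growth factor screen; measures binding of labelled protein to compounds printed on the slide; score merges feature fluorescence at 667 nm with signal-to-noise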
[8] = small-molecule microarray binders of probe aNog, primary screen, biochemical, biotinylated probe, 635/667 nm fluorescence (AID 1115); settings: higher = more signal;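 further: probe is biotinylated aNog protein used at 0.15 µg/mL for 1 h at 4 C; z-score combines 667 nm fluorescence of each spot with its signal to noise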
[9] = target: Torsin-1A-interacting protein 1 (Homo sapiens) (UniProt Q5JTV8); assay: LAP1 binders from COS7 cell lysate, primary screen, small-molecule microarray, 635/667 nm fluorescence (AID 1116); settings: COS7-hLAP1 lysate binding, 635 nm fluorescence, higher = more signal
Chain of Torsin-1A-interacting protein 1 (Homo sapiens) (Q5JTV8 whole entry, looked up): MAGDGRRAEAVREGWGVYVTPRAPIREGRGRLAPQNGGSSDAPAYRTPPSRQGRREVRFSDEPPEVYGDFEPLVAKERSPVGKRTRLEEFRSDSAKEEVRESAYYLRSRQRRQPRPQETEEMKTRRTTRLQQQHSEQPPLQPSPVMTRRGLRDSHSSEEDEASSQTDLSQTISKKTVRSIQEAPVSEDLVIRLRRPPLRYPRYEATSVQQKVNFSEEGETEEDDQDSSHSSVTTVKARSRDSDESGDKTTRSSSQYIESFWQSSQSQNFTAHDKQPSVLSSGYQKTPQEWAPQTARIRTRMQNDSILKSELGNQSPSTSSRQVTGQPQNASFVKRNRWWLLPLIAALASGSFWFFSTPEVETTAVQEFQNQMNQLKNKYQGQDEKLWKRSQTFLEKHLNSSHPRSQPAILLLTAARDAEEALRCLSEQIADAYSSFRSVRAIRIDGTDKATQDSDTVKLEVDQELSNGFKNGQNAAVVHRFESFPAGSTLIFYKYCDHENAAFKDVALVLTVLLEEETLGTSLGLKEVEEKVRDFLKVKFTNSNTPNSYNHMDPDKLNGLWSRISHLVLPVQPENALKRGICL

[10] = target: Alpha-bungarotoxin (Bungarus multicinctus) (UniProt P60615); assay: alpha-bungarotoxin binders on microarray, profiling panel, artefact control for SMM control protein annotation, biochemical, small-molecule microarray, Alexa647 label, 635/667 nm fluorescence (AID 1117); settings: alpha-BTX-A647 binding fluorescence, higher = more signal
Chain of Alpha-bungarotoxin (Bungarus multicinctus) (P60615 whole entry, looked up): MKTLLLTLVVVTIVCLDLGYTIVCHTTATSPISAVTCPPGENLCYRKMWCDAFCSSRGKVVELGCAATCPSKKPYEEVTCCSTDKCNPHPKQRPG

Albumin (Bos taurus) = Albumin (Bos taurus) (UniProt P02769); assay: bovine serum albumin binders on microarray, profiling panel, artefact control for SMM control protein annotation, biochemical, small-molecule microarray, Alexa647 label, 635/667 nm fluorescence (AID 1118); settings: BSA-A647 binding, fluorescence 635 nm, higher = more signal;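 further: score merges 667 nm emission intensity and signal-to-noise per printed compound spot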
Chain of Albumin (Bos taurus) (P02769 whole entry, looked up): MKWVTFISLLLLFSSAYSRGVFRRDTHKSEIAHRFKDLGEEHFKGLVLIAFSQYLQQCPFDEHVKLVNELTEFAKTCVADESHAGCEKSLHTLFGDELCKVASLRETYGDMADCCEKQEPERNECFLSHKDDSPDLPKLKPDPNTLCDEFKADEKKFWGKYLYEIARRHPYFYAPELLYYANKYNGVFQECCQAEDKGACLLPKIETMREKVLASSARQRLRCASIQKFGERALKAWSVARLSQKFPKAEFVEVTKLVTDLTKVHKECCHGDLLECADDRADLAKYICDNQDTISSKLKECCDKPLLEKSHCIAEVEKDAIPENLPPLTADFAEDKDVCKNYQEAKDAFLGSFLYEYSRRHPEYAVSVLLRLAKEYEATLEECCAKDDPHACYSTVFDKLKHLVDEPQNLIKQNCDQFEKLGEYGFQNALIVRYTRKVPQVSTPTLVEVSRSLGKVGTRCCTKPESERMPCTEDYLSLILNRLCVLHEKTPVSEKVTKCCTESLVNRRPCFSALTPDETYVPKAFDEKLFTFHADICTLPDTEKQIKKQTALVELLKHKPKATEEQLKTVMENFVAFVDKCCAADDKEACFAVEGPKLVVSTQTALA

[11] = small-molecule microarray binders of probe aXIP, primary screen, biochemical, NeuroSMM set, 635/667 nm fluorescence (AID 1119); settings: higher = more signal, called active from +8 up or from −8 down;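 further: probe is the protein aXip251-270 applied at 1 µg/mL to compound-printed slides; binding of probe to printed compounds measured as 667 nm fluorescence plus signal to noise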
[12] = small-molecule binders of probe aNOTCH3, primary screen, biochemical, small-molecule microarray, 635/667 nm fluorescence (AID 1120); settings: higher = more signal;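 further: probe is a biotin-tagged antibody raised against NOTCH3 rather than NOTCH3 protein; score merges spot fluorescence near 667 nm with spot signal to noise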
[13] = small-molecule binders of probe aNOTCH2, primary screen, biochemical, small-molecule microarray, 635/667 nm fluorescence (AID 1121); settings: higher = more signal;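 further: score merges feature fluorescence read at 667 nm with its signal to noise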
[14] = target: Carbonic anhydrase 2 (Homo sapiens) (UniProt P00918); assay: CAII small-molecule binders, profiling panel, biochemical, small-molecule microarray, Alexa647-labelled CAII (AID 1122); settings: CAII-A647 binding fluorescence, higher = more signal
[15] = COS7 lysate on small-molecule microarray, probe aHis, 635 nm (AID 1123); settings: COS7 cell lysate, fluorescence, higher = more signal;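 further: z-score combines 667nm fluorescence intensity with signal-to-noise per printed compound spot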
[16] = compound binding in COS7 lysate, probe aLAP1, primary screen, cell lysate, small-molecule microarray (AID 1124); settings: probe aLAP1, fluorescence, higher = more signal;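 further: lysate comes from COS7 cells expressing LAP1 and is applied at 0.3 µg/mL; score merges spot fluorescence near 667 nm with signal-to-noise over triplicate slides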
Sam68 (KHDRBS1) = assay: Sam68 small-molecule binders, primary screen, biochemical, small-molecule microarray, 635 nm fluorescence (AID 1125); settings: small-molecule microarray binding, higher = more signal;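 further: score merges 667 nm channel intensity with signal to noise over triplicate slides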
[17] = tested on: Chordin-like protein 2 (CHRDL2); assay: CHRDL2 small-molecule binders, primary screen, biochemical, small-molecule microarray, 635 nm fluorescence (AID 1126); settings: small-molecule microarray binding, fluorescence 635 nm; higher = more signal;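 further: printed compound slides probed with Chrdl2 protein at 4 µg/mL for 1 h at 4 C; score merges 667 nm emission intensity with signal to noise over three replicate slides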
[18] = target: Concanavalin-A (Canavalia ensiformis) (UniProt P02866); assay: ConA small-molecule binders, primary screen, artefact control for SMM control protein annotation, biochemical, small-molecule microarray, Alexa647 label, 635 nm (AID 1127); settings: ConA-A647 binding fluorescence, higher = more signal;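 further: z combines 667 nm emission intensity with signal-to-noise across three replicate slides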
Chain of Concanavalin-A (Canavalia ensiformis) (P02866 whole entry, looked up): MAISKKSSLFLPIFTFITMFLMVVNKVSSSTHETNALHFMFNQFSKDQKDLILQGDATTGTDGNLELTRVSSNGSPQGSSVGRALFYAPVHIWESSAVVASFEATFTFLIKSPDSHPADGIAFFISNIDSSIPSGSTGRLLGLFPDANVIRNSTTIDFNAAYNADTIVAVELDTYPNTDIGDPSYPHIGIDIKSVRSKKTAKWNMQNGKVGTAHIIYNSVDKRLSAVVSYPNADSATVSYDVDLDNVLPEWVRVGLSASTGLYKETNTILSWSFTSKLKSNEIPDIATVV

Structure (SMILES) | composite z-score [1] | z-score [2] | composite z-score [3] | composite z-score [4] | composite z-score [5] | composite z-score [6] | composite z-score [7] | composite z-score [8] | composite z-score [9] | composite z-score [10] | composite z-score (Albumin (Bos taurus)) | composite Z-score [11] | composite z-score [12] | composite z-score [13] | composite z-score [14] | composite z-score [15] | composite z-score [16] | composite z-score (Sam68 (KHDRBS1)) | composite z-score [17] | composite z-score [18]
CCOC(=O)C[C@H]1[C@H](OC(=O)Cc2ccc3c(c2)OCO3)[C@@H](NC(=O)c2ccc3ccccc3c2)c2cc(OCCCO)ccc2N1C(=O)Cc1ccc(OC)cc1 | 1.01 | -1.74 | 0.296 | 1.19 | 0.139 | -0.159 | -0.367 | -0.568 | 0.941 | 0.454 | 0.897 | 0.563 (inactive) | 0.0284 | -0.0846 | 0.0553 | 1.54 | -0.333 | 0.952 | 0.472 | 0.684
COc1ccc([Si](C)(C)[C@@H]2[C@@H](CC(=O)N(CCO)Cc3ccccc3)O[C@]3(C(=O)N(Cc4cccc(N5CCC5=O)c4)c4ccccc43)[C@H]2C)cc1 | 0.411 | -3.81 | 0.571 | -0.0736 | -0.322 | -0.0718 | -0.0709 | -0.411 | 1.28 | 0.508 | 0.047 | 0.0923 (inactive) | -0.0647 | -0.0916 | 0.401 | 2.49 | 1.95 | 1.05 | 0.9 | 0.902
COCCOC(=O)N1C(=O)[C@@]2(c3cc(C#CCC(C(=O)OC)C(=O)OC)ccc31)[C@H](c1ccccc1OCCO)N1[C@H](c3ccccc3)[C@H](c3ccccc3)OC(=O)[C@H]1[C@@H]2C(=O)N1CCCCCCC1 | 1.39 | -2.05 | 1.24 | 2.17 | 1.49 | 0.697 | 0.626 | 2.62 | 1.31 | 2 | -0.0742 | 2.67 (inactive) | 1.23 | 0.36 | 0.488 | 2.18 | 0.385 | 1.32 | 1.27 | 1.02
COC(=O)c1ccc(C#CC(NP(=O)(c2ccccc2)c2ccccc2)c2ccccc2)cc1 (stereo not given) | 1.39 | -0.173 | -0.34 | 1.92 | 0.863 | 0.0381 | -0.519 | 1.59 | 0.403 | 2.89 | 1 | 0.444 (inactive) | 0.272 | 0.335 | 1.1 | 2.59 | -0.0375 | 1.08 | 1.49 | 1.15
COCCOC(=O)N1C(=O)[C@@]2(c3ccccc31)[C@H](C(=O)N1CCc3cc(OC)c(OC)cc3C1)[C@H]1C(=O)O[C@H](c3ccccc3)[C@H](c3ccccc3)N1[C@@H]2c1ccccc1OCCO | 0.583 | -1.51 | 0.284 | 1.25 | 0.868 | -0.124 | 0.319 | 0.185 | 0.987 | 2.42 | 0.484 | 0.497 (inactive) | 0.0556 | -0.0607 | 0.441 | 1.24 | 0.0221 | 1.3 | 0.107 | 1.17
O=C1OCC=C[C@H]2OC34C=CCN(Cc5ccccc5)C(=O)[C@H]3N(CCO)C(=O)[C@@H]4[C@@H]12 (stereo not given in full) | 0.257 | -0.877 | -0.864 | -0.289 | 0.822 | -0.144 | -0.134 | -0.182 | -0.459 | -0.38 | 0.661 | 0.383 (inactive) | -0.248 | -0.177 | 0.824 | 0.666 | -0.0963 | -0.72 | -1.82 | -0.403
CCCC=C(CCC)[C@@H](NS(=O)(=O)c1ccc(C(F)(F)F)cc1)c1ccc(-c2ccccc2)cc1 | 1.32 | -1.08 | 0.34 | 1.06 | 0.878 | 0.145 | 0.217 | 0.157 | 0.0541 | 0.709 | 0.822 | -0.118 (inactive) | 0.305 | -0.0467 | 0.279 | 2.24 | 0.348 | 1.21 | -0.386 | 0.882
C=C[C@H](OC)[C@@H](OC(=O)Nc1ccc(SC)cc1)c1ccc(OC)c(O)c1 | 0.318 | 0.899 | -0.784 | -0.414 | 0.319 | -0.176 | -0.0626 | -0.15 | 0.324 | -0.508 | -1.37 | 0.157 (inactive) | -0.403 | -0.183 | 0.1 | 0.677 | -0.245 | 0.347 | -0.998 | -0.473
O=C(CS)NCCCCCCNC(=O)[C@@H]1C[C@@H]2C(=O)N[C@@H](Cc3ccccc3)C(=O)N2[C@@H]1c1ccc(O)cc1 | 1.45 | -0.144 | 0.621 | 2.31 | -0.23 | 0.0179 | -0.177 | -0.443 | 1 | 1.7 | -0.318 | 1.1 (inactive) | -0.128 | -0.168 | 0.636 | 2.87 | 1.47 | 1.28 | 0.976 | 0.938
O=C1c2ccccc2[C@](Cc2ccccc2I)(C(=O)NCC(F)(F)F)[C@H](c2ccc(CO)cc2)N1Cc1ccccc1C(F)(F)F | 0.517 | -0.326 | 0.13 | 1.47 | 0.296 | -0.149 | 0.164 | -0.0101 | 0.857 | 0.449 | 0.89 | 0.34 (inactive) | -0.099 | -0.175 | 0.411 | 1.58 | 0.494 | 1.32 | -0.324 | 0.609
C=CCc1cccc([C@H]2N[C@H](C(=O)O)CC[C@@H]2C)c1 | 0.175 | -0.222 | 0.956 | -0.962 | -1.26 | -0.232 | -0.271 | -0.539 | 0.0883 | -0.142 | -0.595 | -0.149 (inactive) | -0.122 | -0.157 | 0.0666 | -0.31 | -0.27 | 0.538 | 0.843 | 0.0607
